Most compounds without a hit are left out; they make up all but 11% or so of the library.
Tau fluor counter: counter-screen for tau fibril formation inhibitors; Potency, µM (titrated, usually from 57.7 µM), for inactives: top-dose activity change, negative = decrease; AID 1463; tau K18 P301L Alexa594 fluorescence, heparin fibrillization; hit rate 0.93% among 280,000; note: potency is the fitted concentration of half-maximal effect; nearly all actives have a fitted effect of over 55% in size
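Human K18 P301L tau (15 uM unlabeled plus 0.24 uM Alexa 594-labeled, final) in 100 mM sodium acetate pH 7 was mixed with compound and 20 uM heparin and incubated 6 hr at 37 C.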
Tau fibril FP: tau fibrillization inhibition (FP) | Potency, µM (doses to about 57.7 µM), for the others: at the top dose activity, negative = inhibition, actives largely listed as inhibitors | P10636 | K18 P301L tau heparin fibrillization, Alexa594 FP, 6 h | hit rate 0.39% among 280,000; note: potency is the fitted concentration of half-maximal effect; nearly all actives have a fitted effect of over 55% in size
Target sequence (P10636 561-689 P618L limits assumed): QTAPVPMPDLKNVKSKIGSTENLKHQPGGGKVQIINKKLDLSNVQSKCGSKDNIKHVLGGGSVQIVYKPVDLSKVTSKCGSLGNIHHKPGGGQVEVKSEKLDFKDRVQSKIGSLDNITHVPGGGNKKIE
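Steps: dispense K18 P301L tau (15 uM plus 0.24 uM Alexa 594 tracer, final) in pH 7 sodium acetate; add compound; add heparin (20 uM final); incubate 6 hr, 37 C; add ThT (30 uM final); after 1 hr ambient, read FP.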
Tau ThT inhib: blocks human tau fibril formation measured by thioflavin T. P10636. recombinant tau K18 P301L (four-repeat tau fragment), heparin-induced fibrillization, ThT fluorescence. Potency, µM (titrated, usually from 57.4 µM), for inactives: at the highest dose activity, negative = inhibition, actives largely listed as inhibitors. hit rate 2.1% among 270,000; note: potency is the fitted concentration of half-maximal effect; nearly all actives have a fitted effect of over 55% in size
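Heparin-induced fibrillization of the P301L-mutant K18 repeat-domain fragment of human tau was followed by ThT binding in quantitative high-throughput format.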
G9a inh: blocks human histone lysine methyltransferase G9a. Q96KQ7. G9a H3K9 monomethylation, AlphaScreen, 2 h. Potency, µM (series often up to 102 µM), without a hit: at the top dose activity, negative = inhibition, usual class: inhibitors. hit rate 8.8% among 350,000; note: potency is the fitted concentration of half-maximal effect; nearly all actives have a fitted effect of over 75% in size
Target sequence (Q96KQ7 913-1193 limits assumed): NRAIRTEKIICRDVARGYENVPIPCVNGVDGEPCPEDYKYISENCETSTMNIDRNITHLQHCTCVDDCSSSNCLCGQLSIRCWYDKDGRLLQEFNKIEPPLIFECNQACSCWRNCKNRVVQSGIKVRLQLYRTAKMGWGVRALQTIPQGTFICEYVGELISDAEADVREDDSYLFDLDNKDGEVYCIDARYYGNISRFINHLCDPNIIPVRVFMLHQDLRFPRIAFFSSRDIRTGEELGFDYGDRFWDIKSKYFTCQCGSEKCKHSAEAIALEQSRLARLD
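Quantitative HTS format: methyltransferase activity on a biotin-tagged H3K9 peptide is measured by AlphaScreen, using a rabbit anti-monomethyl-H3K9 antibody with streptavidin donor and anti-IgG acceptor beads. Final levels are 20 nM enzyme, 500 nM peptide, 20 uM SAM; 2 h RT.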
FBPA coupling cs: inhibits coupling enzyme system, counter-screen for aldolase hits | coupling enzyme system counterscreen, AmpLite Red fluorescence | activity change, negative = inhibition, % at 58.2 µM, hits read low | hit rate 0.67% among 290,000 | AID 2472; in the data active = activity change below about -30%
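First, compound is pin-transferred into glyceraldehyde-3-phosphate coupling-enzyme reagent at 57.5 uM final and held 10 min at RT. Next, substrate, coupling system and AmpLite Red are added. After 20 min RT, fluorescence (525/598 nm) is read.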
Sfp PPTase inh: blocks B. subtilis Sfp PPTase activity. Biochemical Sfp PPTase activity, qHTS. Q9F4F7. hit rate 3.5% among 310,000. Potency, µM, for the others: largest response in the series, negative = inhibition, most hits filed as inhibitors;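 note: the enzyme is Sfp with the accession as filed and its product quenches rhodamine fluorescence; potency is the fitted concentration of half-maximal effect; 0% = enzyme reaction without inhibitor and -100% = no enzyme wells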
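Fluorescence-quenching assay: 15 nM Sfp-PPTase preincubated 15 min at room temperature with compound, then 5 uM rhodamine-CoA and 12.5 uM BHQ-2-labelled YbbR peptide added. Fluorescence (ex 525/em 598 nm) read at start and after 30 min; difference gives rate.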
Starred values were filed as active, the others as inactive; ? = inconclusive; · = no result given; ! = repeats disagree; [ ] = remark or other dose. Unless noted, calls come from the whole dose curve; as a rule, active = well fitted curve in the direction sought with a large enough effect; inconclusive = small, poorly fitted or top-dose-only effect, or another doubt; inactive = no such curve, though single readings can be large; an effect the other way counts as inactive or inconclusive. Unless noted, % is set by controls: 0 for no effect and ±100 for the full control effect.

SMILES	Tau fluor counter	Tau fibril FP	Tau ThT inhib	G9a inh	FBPA coupling cs	Sfp PPTase inh
CSc1ccc(CN2CCN(c3ccccc3C)CC2)cc1	·	·	·	13µM*	2	-27%
CC(C)COP(=O)(c1ccc(N(C)C)cc1)C(Nc1ccccc1)c1ccccc1 (configuration not stated)	-8%	9%	-12%	?	-1	-6%
CN(C)S(=O)(=O)c1ccc(C(=O)NCCSc2c(-c3ccccc3)[nH]c3ccccc23)cc1	4µM*[quencher]	-10%	-5%	-10%[59 µM]	·	·
CCOP(=O)(Cc1ccccc1)OCC	·	·	·	5%[2.33 µM]	·	·
C[C@@H](N)Cc1cnc[nH]1	-5%	-1%	-8%	?	2	-3%
Cc1ccc(C)c(NC(=O)c2cc[n+](C)cc2)c1	·	·	·	32µM*	6	2%
CCCCn1c(=O)c(C=Nc2ccc(Cl)cc2)c(O)n(Cc2ccco2)c1=O	-5%	-2%	-9%	32%[59 µM]	-1	2%
CC(c1ccccc1)n1cncc1C(=O)N1CCCC1=O (configuration not stated)	5%	4%	-4%	50µM*	2	17%
O=c1[nH]c(=S)n(-c2ccc(Br)cc2)c(O)c1C=Nc1ccc(N2CCOCC2)cc1	-22%	3%	25µM*	?	-1	?
O=C(COc1ccccc1)N1CCN(Cc2c[nH]c3ccccc23)CC1	-9%	5%	-6%	13µM*	3	1%
CN1C(=O)CCS(=O)(=O)[C@H]1c1ccc(Cl)cc1	-6%	-6%	-10%	·	1	3%
CNC(=O)Oc1cccc(-c2cn3cc(OC(=O)NC)ccc3n2)c1	?	-12%	14µM*	246%[59 µM]	-6	12%
O=C1CCC[C@H]2[C@H]3CCCN4CCCC(=CN12)[C@@H]34	-7%	0%	-3%	·	-1	-17%
CN1C2CCC1CC(OC(c1ccc(F)cc1)c1ccc(F)cc1)C2 (configuration not stated)	-6%	5%	-12%	12%[59 µM]	·	12%
C=CCc1cc(C=C2C(=O)N(C)C(=O)N(C)C2=O)cc(OCC)c1OCc1ccccc1	-14%	?	25µM*	3%	1	32µM*
Cc1[nH]c(=O)n(C(C)(C)C)c(=O)c1Cl	·	·	·	·	0	19%
O=C(Cc1ccccc1)N1CCN(Cc2ccc([N+](=O)[O-])cc2)CC1	3%	0%	-3%	8.9µM*	2	-24%
Cn1cccc1/C=C1/C(=O)NC(=O)N(Cc2ccc(F)cc2)C1=O	·	·	·	40µM*	1	-15%
O=C(COc1ccc(S(=O)(=O)N2CCCCC2)cc1)N1CCN(Cc2ccccc2)CC1	-7%	4%	-11%	45µM*	-3	0%
Cc1oc(-c2ccccc2Cl)nc1CN1C(=O)CN=C(c2ccccc2)c2ccccc21	-14%	2%	?	40µM*	3	-19%
COc1ccc2c(c1)/C(=C/c1cnc[nH]1)C(=O)N2	-18%	8%	14µM*	30%[59 µM]	0	2%
c1ccc2c(N3CCNCC3)cccc2c1	-3%	-2%	-4%	17µM*!	·	-9%
CCOc1ccc(CCNC(=O)c2cc3c(-c4ccc(OC)c(OC)c4)nn(C)c3s2)cc1OCC	?	-9%	-12%	?	·	·
NC(=NCCc1ccc(I)cc1)SCCCc1cnc[nH]1	-5%	-3%	-2%	?	5	8%
N#CC1(c2ccccc2)CCN(C2CC(=O)N(c3ccc4c(c3)OCO4)C2=O)CC1 (configuration not stated)	5%	4%	1%	22µM*	1	?
SMILES	Tau fluor counter	Tau fibril FP	Tau ThT inhib	G9a inh	FBPA coupling cs	Sfp PPTase inh
CCCC(C)C1(CC)C(=O)N=C(S)NC1=O (configuration not stated)	-2%	0%	-9%	·	0	19%
C=CCC1C(=O)NC(=S)NC1=O	-3%	-11%	-7%	8.9µM*	0	50µM*
COC(=O)C[C@@](O)(CCC(C)(C)O)C(=O)O[C@@H]1C(OC)=C[C@]23CCCN2CCc2cc4c(cc2[C@@H]13)OCO4	·	·	·	·	2	7%
CC(C)C1C(=O)O[C@@H]2CCN3CC=C(COC(=O)[C@](C)(O)[C@]1(C)O)[C@H]23 (some centres not stated)	·	·	·	·	1	23%
CCOC(=O)CNC(=O)CSP(=S)(OCC)OCC	-5%	3%	-7%	?	0	79µM*
O=C(Cc1ccccc1)Oc1ccc([N+](=O)[O-])cc1	·	·	·	23%	-1	22%
O=C(OCC(=O)N1CCOCC1)c1ccc[nH]c1=O	2%	5%	-7%	20µM*	1	2%
Cc1ccc(N2C(=O)NC(=O)/C(=C/C=C/c3ccco3)C2=O)cc1	-12%	?	14µM*	?	2	50µM*
CCOc1ccc(/C=C2/C(=O)NC(=O)N(CCc3ccc(F)cc3)C2=O)cc1	15%	7%	14%	?	6	?
O=C1NC(=O)N(CCC2=CCCCC2)C(=O)/C1=C/c1ccc(O)cc1	-5%	?	?	?	0	45µM*
NCC[C@H](O)C(=O)N[C@H]1C[C@@H](N)[C@@H](O[C@H]2O[C@@H](CN)[C@@H](O)[C@@H](O)[C@@H]2N)[C@@H](O[C@H]2O[C@@H](CO)[C@@H](O)[C@@H]2O)[C@@H]1O	·	·	·	3%[5.15 µM]	3	8%
Cc1cc(SCc2sc(-c3ccc(C(F)(F)F)c(F)c3)nc2C)ccc1OCC(=O)O	-1%	-9%	?	·	2	-21%
CN1C2CCC1CC(OC(=O)C1CCC(C(=O)OC3CC4CCC(C3)N4C)(c3ccccc3)c3ccccc31)C2 (configuration not stated)	-8%	-2%	-3%	·	4	14%
C=CCn1c(O)c(C(C)=Nc2cccc(C(=O)O)c2)c(=O)[nH]c1=O	-11%	1%	-11%	50µM*	0	-2%
CCc1ccc(CN2CCN(Cc3ccc(SC)cc3)CC2)cc1	-17%	-11%	-16%	3.5µM*	-1	?
CCOC(=O)NC(O)C(Cl)(Cl)Cl (configuration not stated)	·	·	·	-1%[12.7 µM]	·	15%
Cc1cccc(CN2CCN(c3ccc(Cl)cc3)CC2)c1	-17%	-1%	?	32µM*	4	-15%
O=C1CC2OCC=C3CN4CC[C@]56c7ccccc7N1C5C2[C@H]3C[C@H]46 (some centres not stated)	-4%	-1%	-4%	17%[59 µM]	·	26%
Cn1cccc1/C=C1/C(=O)NC(=S)N(Cc2ccc(F)cc2)C1=O	11µM*[quencher]	35µM*	·	10µM*	-4	?
C/C(=N\NC(N)=O)c1c(O)n(C)c(=O)n(C)c1=O	-5%	-8%	-15%	?	0	56µM*

Screening results deposited in PubChem by National Center for Advancing Translational Sciences (NCATS).
